According to PubChem BioAssay (NCI):
Compounds without any hit were thinned out: in the full panel of roughly 83,000, 20% have a hit.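 Values shown are percent growth following 48 h exposure of cells in 96-well plates to a single concentration of compound; below 10 was considered active.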 A number with no mark means an inactive call. Calls of active or inactive are those of the source.

Tests used:
Assay in all cases: NCI-60 one-dose screen, 48 h (100 = growth as untreated, 0 = no growth, -100 = all killed)
NCI-H23 lung = conditions: 10 µM unless noted
NCI-H226 lung = conditions: 10 µM unless noted
NCI-H322M lung = conditions: 10 µM unless noted
NCI-H460 lung = conditions: 10 µM unless noted
HOP-92 NSCLC = conditions: 10 µM
NCI-H522 lung = conditions: 10 µM
A549/ATCC NSCLC = conditions: 10 µM unless noted
786-0 renal = conditions: 10 µM unless noted
DU-145 prostate = conditions: 10 µM unless noted
K-562 leukemia = conditions: 10 µM unless noted
MALME-3M melanoma = conditions: 10 µM unless noted
MDA-MB-231 breast = conditions: 10 µM unless noted
RXF 393 renal = conditions: 10 µM unless noted
SF-268 CNS = conditions: 10 µM unless noted
SF-295 CNS = conditions: 10 µM unless noted
SF-539 CNS = conditions: 10 µM unless noted
UACC-257 melanoma = conditions: 10 µM unless noted
M14 melanoma = conditions: 10 µM unless noted
COLO 205 colon = conditions: 10 µM unless noted

Row | SMILES | growth (NCI-H23 lung) | growth (NCI-H226 lung) | growth (NCI-H322M lung) | growth (NCI-H460 lung) | growth (HOP-92 NSCLC) | growth (NCI-H522 lung) | growth (A549/ATCC NSCLC) | growth (786-0 renal) | growth (DU-145 prostate) | growth (K-562 leukemia) | growth (MALME-3M melanoma) | growth (MDA-MB-231 breast) | growth (RXF 393 renal) | growth (SF-268 CNS) | growth (SF-295 CNS) | growth (SF-539 CNS) | growth (UACC-257 melanoma) | growth (M14 melanoma) | growth (COLO 205 colon) [%]
1 | Nc1ncn([C@@H]2O[C@H](CO)[C@@H](O)C2(F)F)c(=O)n1 | 30.6% | 52.3% | 70% | 9.34% (active) | 34.3% | 86.9% | 37.9% | 26.3% | 43.5% | 65.7% | 67.9% | 80% | 45% | 65.4% | 77.9% | 22.3% | 77.5% | 15.6% | 
2 | COc1cc2ncnc(-n3ncc4cc(NC(=O)Nc5ccc(Cl)c(C)c5)ccc43)c2cc1OC | 95.5% | 85.9% | 88.7% | 102% | 93.7% | 86.9% | 99.9% | 77.5% | 101% | 90.5% | 82.8% | 98.9% | 99.4% | 102% | 96.9% | 59.7% | 102% | 79.3% | 
3 | CC1(C)NCCC[C@]2(C)[C@H]3CC=C4[C@@H]5C[C@](C)(COC(=O)c6ccccc6C(=O)O)CC[C@]5(C)CC[C@@]4(C)[C@]3(C)CC[C@@H]12 | 66.9% | 86.5% | 91% | 29.7% | 54.9% | 79% | 56.7% | 65.2% | 79.3% |  | 66.3% | 84% |  | 60.7% | 60.3% | 66.6% | 67.8% | 69.3% | 
4 | O=c1c(N=Nc2nccs2)c(-c2ccccc2)[nH]n1-c1nc(-c2ccccc2)cs1 | 36.3% | 56.2% | 24.5% | 22.5% | -8.96% (active) | 20.9% | 36.3% | 43.7% | 43.8% | 32.4% | 72% | 53.1% | 65.2% | 32.3% | 25% | 39.7% | 39.6% | 28.3% | 
5 | CC1=C[C@@H]2c3c(c(O)c(O)c4oc5cc(O)cc(O)c5c(=O)c34)[C@@H](c3cc(O)c(O)c4oc5cc(O)cc(O)c5c(=O)c34)[C@@H]2C(C)(C)C1 | -20.3% (active) | 8.46% (active) | 16.9% | -28.3% (active) | -15% (active) | -60.8% (active) | 9.43% (active) | -40.3% (active) | 20.7% |  | -10.3% (active) | -38.2% (active) |  | 3.54% (active) | -26.7% (active) | -5.82% (active) | 27% | -47% (active) | 
6 | O=C(Nc1ccccc1)Nc1ccc(Nc2ncnc3sc4c(c23)CCCC4)cc1 | 100% | 89.9% | 106% | 104% | 101% | 93% | 73.9% | 110% | 109% | 99.8% | 102% | 91.7% | 102% | 100% | 102% | 104% | 93.5% | 103% | 
7 | O=C1OC(c2ccc(-c3ccccc3)cc2)=C/C1=C/c1c2ccccc2cc2ccccc12 | 99.4% | 78.5% | 113% | 94.5% | 79.2% | 109% | 25.8% |  | 121% | 93.3% | 113% | 98.5% |  | 95.9% |  | 110% | -47.9% (active) | 108% | 101
8 | O=C1c2ccccc2CCc2ccccc21 | 100% | 100% | 92.7% | 108% | 78.7% | 86.4% | 98.5% | 109% | 104% |  | 98% | 96.8% | 101% | 96.5% | 76.8% | 107% | 103% | 96.2% | 
9 | CC[C@H](Nc1ncnc2nc[nH]c12)c1nc2cccc(NCc3ccc(C(=O)NO)nc3)c2c(=O)n1-c1ccccc1 | 41.1% | 66.7% | 77.7% | 24.6% | 23.2% | 22.9% | 68.2% | 59.1% | 67% | 10.5% | 62.3% | 50.6% | 27.8% | 35.9% | 80.9% | 10.9% | 56.3% | 68.5% | 
10 | O=C(CCCC(=O)Nc1ccc(Cn2nnc3cc(Cl)c(Cl)cc32)cc1)Nc1ccc(CN2N=NC3C=C(Cl)C(Cl)=CC32)cc1 (stereo unspecified) | 62.2% | 72.7% | 74% | 84.1% | 64.7% | 62.4% | 74.5% | 85.3% | 93.3% | 67% | 97% | 76.4% | 93.7% | 78.1% | 71.9% | 88.2% | 81.1% | 87.2% | 
11 | Nc1nc2c(c3cnccc13)C(c1ccc(Cl)c(Cl)c1)Cc1cnccc1-2 (stereo unspecified) | -37.6% (active) | -26% (active) | -26.6% (active) | -29.6% (active) | -45% (active) | -16.4% (active) | -24.7% (active) | -65.8% (active) | -5.69% (active) | 4.04% (active) | -67% (active) | -35% (active) | -74.2% (active) | -10.9% (active) | -29.9% (active) | -45.1% (active) | -12.8% (active) | -44.2% (active) | 
12 | COC(=O)/C=C/c1cc(O)c2oc(-c3ccc(O)c(O)c3)c(C(=O)OC)c2c1 | 30.4% | 18.2% | 48.7% | 29.1% | 56.1% | -0.902% (active) | 57.2% | 44.2% | 17.5% |  | 57.4% | 31.1% |  | 25.2% | -11.3% (active) | 2.83% (active) | 60.4% | 21% | 
13 | COC(=O)Nc1nc2ccc(C(=O)c3ccccc3N(C)C3COC3)cc2[nH]1 | 54.4% | 49.6% | 49.5% | 13.5% | 41.1% | 13.1% | 42.4% | 34.4% | 33.7% |  | 58.8% | 55.2% |  | 45.7% | 14.3% | 9.06% (active) | 37.9% | 12.8% | 
14 | CCS(=O)(=O)OCCO[C@H]1Cc2cc3ccc(=O)oc3cc2OC1(C)C | 105% | 98.4% | 111% | 105% | 103% | 89.1% | 97.3% | 106% | 103% |  | 105% | 115% |  | 98.9% | 101% | 100% | 97.8% | 104% | 
15 | N=C(N)c1ccc(-c2ccc(-c3ccc(F)cc3)s2)cc1 | -91.8% (active) | -77.3% (active) | -91.2% (active) | -88.9% (active) | -86.2% (active) | -58.9% (active) | -74.2% (active) | -82.1% (active) | -92.9% (active) | -62.9% (active) | -75.6% (active) | -86.8% (active) | -98.4% (active) | -79.9% (active) | -94.1% (active) | -95.4% (active) | -79.5% (active) | -83.1% (active) | 
16 | C/C(CCC(=O)O)=N/Nc1ccc([N+](=O)[O-])cc1 | 87.8% | 93.3% | 93.5% | 38% | 74.9% | 61.2% | 54% | 45.7% | 82.2% | 22.3% | 111% | 51.4% | 99.4% | 72.3% | 2% (active) | 12.7% | 90.3% | 24.3% | 
17 | CCOC(=O)c1c(C)oc2ncnc(Nc3ccc(NC(=O)Nc4cccc(Cl)c4)cc3)c12 | 64.1% | 54.8% | 83.6% | 67.2% | 50.7% | 57.2% | 32.3% | 79.1% | 70.8% | 67.7% | 81.4% | -18.7% (active) | 63.6% | 86.4% | 79.6% | 16.6% | 84% | 48.6% | 
18 | Nc1nc2c(c3cnccc13)C(c1cccc(Cl)c1)Cc1cnccc1-2 (stereo unspecified) | 0.544% (active) | 17.2% | 40.1% | 2.15% (active) | 33.1% | 7.88% (active) | 13.6% | 19.6% | 10.7% | 9.68% (active) | 62.4% | 8.99% (active) | 7.47% (active) | 20.7% | 8.34% (active) | -18.5% (active) | 60.2% | 1.08% (active) | 
